Screening results from PubChem.
tim10-1 inh: growth inhibitors of tim10-1 mutant yeast, primary screen, luminescence, uHTS. S. cerevisiae tim10-1 ts strain growth, BacTiter-Glo, 24 h. inhibition, % at 20 µM. 2.2% of 330,000 active. AID 463190, 2010;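 active means inhibition of at least 40%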;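 further: mutant grown at 25 °C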
SKKanGAS inh: S. pyogenes SKKanGAS growth inhibitors in kanamycin, primary screen, streptokinase expression inhibitor project, SKKanGAS strain, BacTiter-Glo luminescence | 1.3% of 300,000 active | inhibition, % at 7.5 µM | 6 h;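 active means mean replicate score, as percent of positive control median, at least 50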;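 further: strain carries kanamycin resistance gene driven by streptokinase promoter and grows in 40 µg/ml kanamycin; loss of luminescence reflects streptokinase promoter inhibition or plain growth inhibition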
TIM10 inh: growth inhibitors of isogenic TIM10 control yeast, primary screen, counter-screen for tim10-1 yeast inhibitor project, luminescence, uHTS | S. cerevisiae TIM10 strain growth, BacTiter-Glo luminescence, 24 h | inhibition, % at 10 µM | 1.4% of 330,000 active | AID 463195, 2010;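 active means inhibition of 40% or more at the single tested concentration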;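 further: wild-type TIM10 isogenic control strain grown at permissive 25 °C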
tim23-1 inh: growth inhibitors of tim23-1 mutant yeast, primary screen, luminescence, uHTS; S. cerevisiae tim23-1 growth, BacTiter-Glo luminescence, 24 h; inhibition, % at 20 µM; 1.3% of 330,000 active; AID 463212, 2010;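 active means growth inhibition of the mutant yeast at or above 50%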;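 further: temperature-sensitive mutant grown at 25 °C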
NALP3 yeast inh: NALP3 inflammasome inhibitors in reconstituted yeast, primary screen, luminescence, uHTS; Yeast reconstituted NLRP3/ASC/caspase-1, beta-gal luminescence, 24 h; inhibition, % at 10 µM; 0.39% of 330,000 active; AID 2825, 2010;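 active means inhibition of 50% or more; inactive means inhibition below 50%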
tim10-1 confirm: growth inhibitors of tim10-1 mutant yeast, confirmation, single concentration, luminescence, S. cerevisiae; shares compounds with tim10-1 inh; S. cerevisiae tim10-1 ts strain growth, BacTiter-Glo, 24 h; inhibition, % at 20 µM; 56% of 7,400 active;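 active means inhibition of yeast growth at or above a set limit in either of two repeat tests at 20 µM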;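 further: tim10-1 mutant grown at permissive 25 °C to find synthetic lethal compounds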
Numbers stand for hits. Hits are enriched below; roughly 4.6% of the tested compounds scored in any of these assays.

Screening Cc1ccc(C)c(S(=O)(=O)N2CCN(C(=O)[C@H](Cc3ccccc3)NC(=O)c3ccco3)CC2)c1 returned tim10-1 inh inactive, TIM10 inh inactive, tim23-1 inh inactive and NALP3 yeast inh inactive.
Screening Cc1ccc(-c2cc(C(=O)NN=C3CCCC3)c3ccccc3n2)cc1 returned tim10-1 inh 44, SKKanGAS inh inactive, TIM10 inh inactive, tim23-1 inh inactive, NALP3 yeast inh inactive and tim10-1 confirm inactive.
`Cc1ccc(N=Nc2c(N)[nH]n3c(=O)cc(-c4ccccc4)nc23)cc1` gave tim10-1 inh 50, TIM10 inh inactive, tim23-1 inh inactive, NALP3 yeast inh inactive and tim10-1 confirm inactive.
COc1ccccc1N1CCN(C(=O)c2oc3ccc(F)cc3c2C)CC1 was read as tim10-1 inh 42, SKKanGAS inh inactive, TIM10 inh inactive, tim23-1 inh inactive, NALP3 yeast inh inactive and tim10-1 confirm inactive.
Screening CC(=O)Nc1ccc(C(=O)OCc2ccc(F)cc2)cc1 returned tim10-1 inh 42, SKKanGAS inh inactive, TIM10 inh inactive, tim23-1 inh inactive, NALP3 yeast inh inactive and tim10-1 confirm inactive.
`COc1ccc(Cl)cc1Nc1nc(NCCO)nc(N2CCCC2)n1` gave tim10-1 inh inactive, SKKanGAS inh inactive, TIM10 inh inactive, tim23-1 inh inactive and NALP3 yeast inh inactive.
For CCOC(=O)c1ccc(NC(=O)CCc2nc(-c3ccccc3Cl)no2)cc1 the results were tim10-1 inh 41, SKKanGAS inh inactive, TIM10 inh inactive, tim23-1 inh inactive, NALP3 yeast inh inactive and tim10-1 confirm 29.
For Cn1c(-c2sccc2OCc2ccccc2)n[nH]c1=S the results were tim10-1 inh 50, SKKanGAS inh inactive, TIM10 inh inactive, tim23-1 inh inactive, NALP3 yeast inh inactive and tim10-1 confirm inactive.
`Oc1cc(-c2ccccc2)c2ccccc2c1` gave tim10-1 inh 54, SKKanGAS inh inactive, TIM10 inh inactive, tim23-1 inh inactive, NALP3 yeast inh inactive and tim10-1 confirm 51.
Screening CCN(CC)c1ccc2c(C)cc(=O)oc2c1 returned tim10-1 inh inactive, TIM10 inh inactive, tim23-1 inh inactive and NALP3 yeast inh inactive.
S=C(NCc1ccccc1)NC1CCSc2ccccc21 (configuration not stated) was read as tim10-1 inh inactive, SKKanGAS inh inactive, TIM10 inh inactive, tim23-1 inh inactive and NALP3 yeast inh inactive.
`S=C(Nc1ccccc1)Nc1nccs1` gave tim10-1 inh 42, SKKanGAS inh inactive, TIM10 inh inactive, tim23-1 inh inactive, NALP3 yeast inh inactive and tim10-1 confirm inactive.
O=S(=O)(c1ccc2c(c1)OCCO2)N1CCC(O)(c2ccc(Cl)cc2)CC1 was read as tim10-1 inh 49, SKKanGAS inh inactive, TIM10 inh inactive, tim23-1 inh inactive, NALP3 yeast inh inactive and tim10-1 confirm 36.
COc1ccccc1NC(CC(=O)c1ccccc1)C(=O)OCC(=O)c1ccc(F)cc1 (configuration not stated) was read as tim10-1 inh 45, SKKanGAS inh inactive, TIM10 inh inactive, tim23-1 inh inactive, NALP3 yeast inh inactive and tim10-1 confirm 40.
For CCc1cc2ccc(OC)cc2nc1SCC(=O)NNC(=O)c1ccco1 the results were tim10-1 inh 43, SKKanGAS inh inactive, TIM10 inh inactive, tim23-1 inh inactive, NALP3 yeast inh inactive and tim10-1 confirm inactive.
CCOc1ccc2oc(C(=O)Nc3cc(C)ccn3)c(C)c2c1 was read as tim10-1 inh inactive, SKKanGAS inh inactive, TIM10 inh inactive, tim23-1 inh inactive and NALP3 yeast inh inactive.
O=S(=O)(Nc1ccc(Cl)cn1)c1ccc2c(c1)OCCO2 was read as tim10-1 inh inactive, SKKanGAS inh inactive, TIM10 inh inactive, tim23-1 inh inactive and NALP3 yeast inh inactive.
